Screening data deposited in PubChem BioAssay by several laboratories.
HGIII-sPLA2 inh: Inhibits HGIII-sPLA2 liposome hydrolysis, primary screen; Q9NZ20; QFRET BODIPY PC-A2 liposome hydrolysis, fluorescence; inhibition, % at 12.2 µM; 0.56% of 370,000 active; AID 743126;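 active = inhibition above mean plus 3 SD of compounds lying within the high and low control bounds, cut at about 19% in these data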
Target sequence (Q9NZ20 whole entry, looked up): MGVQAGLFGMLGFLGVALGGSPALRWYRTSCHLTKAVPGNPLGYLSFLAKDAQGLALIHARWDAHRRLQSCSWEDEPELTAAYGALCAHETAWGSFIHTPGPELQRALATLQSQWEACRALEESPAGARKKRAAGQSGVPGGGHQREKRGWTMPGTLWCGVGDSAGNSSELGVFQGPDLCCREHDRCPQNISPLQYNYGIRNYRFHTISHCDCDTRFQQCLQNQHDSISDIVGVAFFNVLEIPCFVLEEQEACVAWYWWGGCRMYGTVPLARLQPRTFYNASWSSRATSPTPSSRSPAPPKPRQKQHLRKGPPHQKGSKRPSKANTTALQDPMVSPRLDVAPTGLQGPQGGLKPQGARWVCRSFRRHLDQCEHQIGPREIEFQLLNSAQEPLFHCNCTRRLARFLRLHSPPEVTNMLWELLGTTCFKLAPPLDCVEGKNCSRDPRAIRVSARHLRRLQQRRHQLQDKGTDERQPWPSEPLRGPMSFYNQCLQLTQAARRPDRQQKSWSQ
GRIN3A LBD mod: modulators (binders) of human NR3A ligand-binding domain; NR3A LBD differential scanning fluorimetry, Tm shift; 0% = protein alone, 100% = glycine-bound protein; Tm shift relative to glycine control, % at 25 µM; 2.5% of 340,000 active;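 active = melting temperature shift of at least 10% of the positive control shift, at one fixed dose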
UBC13 inh: human UBC13 polyubiquitination inhibition; 0.47% of 330,000 active; P61088; UBC13 polyubiquitin chain formation, TR-FRET; inhibition, % at 20 µM; AID 485273; in the data active = inhibition above about 45%, passing the limit was not always enough; inconclusive = no clear call, values can overlap the other calls
Target sequence (P61088 whole entry, looked up): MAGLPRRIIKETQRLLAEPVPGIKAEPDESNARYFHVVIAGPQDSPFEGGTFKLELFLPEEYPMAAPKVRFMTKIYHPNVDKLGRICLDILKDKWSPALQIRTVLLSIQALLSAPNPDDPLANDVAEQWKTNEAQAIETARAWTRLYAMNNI
SUMO HTRF inh: inhibitors of human SUMOylation (UBC9). AID 2006. inhibition, % at 35 µM. HTRF SUMOylation assay, SAE1/SAE2 + UBC9, in vitro. P63279. 0.36% of 290,000 active; in the data active = inhibition above about 50%, passing the limit was not always enough; inconclusive = no clear call, values can overlap the other calls
Large screens that a line does not name were inactive. Compounds with a hit are over-represented: about 3.3% of the library has one in this group of screens.

CCCc1cc(C(=O)Nc2cccc(Cl)c2)no1	GRIN3A LBD mod 12.8
O=C1c2cccc(NCCNCCO)c2C(=O)c2cccc(NCCNCCO)c21	HGIII-sPLA2 inh 30 (no result: UBC13 inh, SUMO HTRF inh)
CC(C)(C)c1ccccc1NC(=O)c1ccc2c(c1)SC1=NS(=O)(=O)CCN12	none
COc1ccc(C(=O)NC(NC(=S)Nc2ccc(S(N)(=O)=O)cc2)C(Cl)(Cl)Cl)cc1 (configuration not stated)	GRIN3A LBD mod 13
O=C(CCc1ccccc1)N[C@H]1[C@@H](O)CCC[C@]12C(=O)N(Cc1ccccc1)c1ccccc12	none (no result: GRIN3A LBD mod, UBC13 inh, SUMO HTRF inh)
COC(=O)C1CN(Cc2ccc(Cl)cc2)CCS(=O)(=O)N1Cc1cn(Cc2ccc(OC)cc2)nn1 (configuration not stated)	none (no result: GRIN3A LBD mod, UBC13 inh, SUMO HTRF inh)
Cc1cc2[nH]c(=S)[nH]c2cc1C	none (no result: UBC13 inh)
CCC(=O)NNc1nc2c(C)cc(C)cc2s1	none
O=C(Nc1nc2c(F)cccc2s1)C1CC1	none
CCC(CC)NC(=O)c1ccc2nc[nH]c2c1	GRIN3A LBD mod 18
O=C(NNC(=O)c1cc2cc(OC(F)(F)F)ccc2[nH]1)c1ccc(Cl)cc1	GRIN3A LBD mod 14
Cc1cccc(NCC(=O)N/N=C\c2c[nH]c3ccccc23)c1	GRIN3A LBD mod 16.4
CCOC(=O)[C@H]1[C@H]2COc3ccc(OC)cc3[C@@H]2N2C(=O)c3ccc(C)cc3NC(=O)[C@@]12C	none (no result: SUMO HTRF inh)
CCOc1cc(-c2nc(-c3ccccc3OC)no2)cc(OCC)c1OCC	GRIN3A LBD mod 11
CCOC(=O)C1CCCN(C(=O)COc2ccc(C(C)(C)C)cc2)CC1 (configuration not stated)	none (no result: GRIN3A LBD mod, UBC13 inh, SUMO HTRF inh)
COc1cccc(/C=C2\CC3(OC(=O)C4CCCCC4)CCCN2C3)c1 (configuration not stated)	none (no result: GRIN3A LBD mod, UBC13 inh, SUMO HTRF inh)
O=C(CSc1ccc([N+](=O)[O-])cc1)Nc1cccc(S(=O)(=O)Nc2ccccc2F)c1	GRIN3A LBD mod 24.4
O=C(Nc1ccc(N=Nc2ccccc2)cc1)c1ccc(Cl)cc1Cl	none
O=C(/C=C/c1cccc(F)c1)Nc1ccc(S(=O)(=O)Nc2ncccn2)cc1	none
COc1ccc(S[C@]2(C(=O)N3CCN(c4ncccn4)CC3)CC(=O)N(c3ccsc3)[C@@H]2c2ccc(OC)cc2)cc1	none (no result: GRIN3A LBD mod, UBC13 inh, SUMO HTRF inh)
COC(=O)C1CN(Cc2ccccc2)CCS(=O)(=O)N1Cc1ccc(F)cc1 (configuration not stated)	none (no result: GRIN3A LBD mod, UBC13 inh, SUMO HTRF inh)
COCC#Cc1ccc(CC[C@H]2O[C@H]3CC[C@@H](CO)O[C@H]3C[C@H]2n2cc(C(C)(C)O)nn2)cc1	none (no result: GRIN3A LBD mod, UBC13 inh, SUMO HTRF inh)
CN(C(=O)c1ccncc1)c1ccccc1	GRIN3A LBD mod 11
O=C(CSc1ccc(-c2nc3ccccc3[nH]2)cn1)Nc1ccc(S(=O)(=O)N2CCCC2)cc1	GRIN3A LBD mod 29
NCC[C@H](O)C(=O)N[C@@H]1C[C@H](N)[C@@H](O[C@H]2O[C@H](CN)[C@@H](O)[C@H](O)[C@H]2O)[C@H](O)[C@H]1O[C@H]1O[C@H](CO)[C@@H](O)[C@H](N)[C@H]1O	SUMO HTRF inh 71 (no result: UBC13 inh)
COc1ccc(OCC(=O)NS(=O)(=O)c2ccc(Cl)cc2)cc1	none
COc1ccc(C(=O)Nc2ccc(-c3cn4ccsc4n3)cc2)cc1S(=O)(=O)N1CCOCC1	GRIN3A LBD mod 27
CC1(C)NC(=O)N(CC(=O)N2CCC(Cc3ccccc3)CC2)C1=O	none
NC(=S)Nc1ccc(S(=O)(=O)c2ccc(NC(N)=S)cc2)cc1	GRIN3A LBD mod 23
O=C(Nc1ccc(NC(=O)c2cccs2)cc1)c1ccc(Br)o1	GRIN3A LBD mod 24
Cc1cc(C)nc(N/N=C/c2c[nH]c3ccccc23)n1	none
CCCN=C1N(CC)C[C@@H]2[C@@H]3C(=O)N(Cc4ccccc4)C(=O)[C@@H]3[C@](Cc3ccccc3)(C(=O)OC)N12	GRIN3A LBD mod 13 (no result: UBC13 inh, SUMO HTRF inh)
CCOc1cc(/C=N/N=C(\N)c2nonc2N)cc(Br)c1OCc1cccc2ccccc12	SUMO HTRF inh 55.6
O=c1oc(-c2ccc(O)c(O)c2)cc2cccc(O)c12	GRIN3A LBD mod 23.8 (no result: SUMO HTRF inh)
Cc1c(Nc2nc3ccccc3n3cnnc23)cccc1[N+](=O)[O-]	none
CC(C)(C)C(=O)Nc1ccc(C(=O)N/N=C/c2ccccc2OC(=O)c2ccc(Cl)cc2)cc1	GRIN3A LBD mod 21.4
CCCCOc1ccc(/C=C/C(=O)Nc2ccc([N+](=O)[O-])cc2C)cc1	none
CC(NCc1ccco1)C(=O)N1CCCN(C)CC1 (configuration not stated)	none (no result: GRIN3A LBD mod, UBC13 inh, SUMO HTRF inh)
CCC(C)n1c(SCC(=O)Nc2ccccc2C(F)(F)F)nc2ccsc2c1=O (configuration not stated)	none
CC(NC(=O)COC(=O)c1ccc2c(c1)S(=O)(=O)N=C1CCCCCN12)C12CC3CC(CC(C3)C1)C2 (configuration not stated)	GRIN3A LBD mod 18
O=C(Cn1c(O)c(/C=C2\C=Nc3ccccc32)sc1=O)Nc1ccc2c(c1)OCO2	GRIN3A LBD mod 11
COc1ccc(NC(=O)c2cc3ccc4c5ccccc5[nH]c4c3cc2O)cc1	GRIN3A LBD mod 230
Cc1ccc(NC(=O)COC(=O)C2CC3C=CC2C3)cc1S(=O)(=O)N1CCCCC1 (configuration not stated)	none
Cc1ccc(OCC(=O)N/N=C/c2c[nH]c3ccccc23)c([N+](=O)[O-])c1	GRIN3A LBD mod 23.7
CC(/C=C/c1cccc([N+](=O)[O-])c1)=N/NC(=O)c1cccnc1	none
Cc1ccc2nc(NNC(=O)c3ccc(S(=O)(=O)N4CCc5ccccc5C4)cc3)sc2c1	HGIII-sPLA2 inh 33
CS(=O)(=O)N(CCc1ccccc1)CC(=O)NCc1ccc2c(c1)OCO2	none
C=CCOc1ccc(/C=C/C(=O)Nc2ccc(C(=O)NC)cc2)cc1	GRIN3A LBD mod 24
CN1C(=O)S/C(=C\c2ccccc2OCc2ccc(C(=O)O)cc2)C1=O	none
Cc1nnc(N=c2ssnc2Cl)o1	GRIN3A LBD mod 21.3 (no result: SUMO HTRF inh)
C=C(C)COc1ccc(-c2nc(N)ncc2-c2ccc(Br)cc2)c(O)c1	GRIN3A LBD mod 12
Cc1cc(NS(=O)(=O)c2ccc(NC(=O)c3c(F)c(F)c(F)c(F)c3F)cc2)nc(C)n1	none
O=C(NCc1ccco1)c1ccc(S(=O)(=O)N2CCOCC2)cc1	none
C[C@H]1[C@@H](OC(=O)NC2CCC2)CC[C@@]23CCCN2C(=O)CCC[C@@H]13	none (no result: GRIN3A LBD mod, UBC13 inh, SUMO HTRF inh)
COC(=O)[C@]12C[C@H](CC(=O)NCCCN3CCCC3=O)C(=O)N(Cc3ccco3)C1=C[C@H](C(C)(C)C)O[C@@H]2C	none (no result: GRIN3A LBD mod, UBC13 inh, SUMO HTRF inh)
O=S1(=O)c2c(F)cccc2OC(COCc2ccccc2)CN1C1CCCC1 (configuration not stated)	none (no result: UBC13 inh, SUMO HTRF inh)
O=C(OCc1ccccc1)[C@H](Cc1ccccc1)NC(=O)[C@@H]1CC=C[C@@H]2CCN(C3CCCCC3)C(=O)[C@@H]21	none (no result: GRIN3A LBD mod, UBC13 inh, SUMO HTRF inh)
COc1ccc(NS(=O)(=O)c2ccc(OC)c(NC(=O)CCC3CCCCC3)c2)cc1	GRIN3A LBD mod 22
COc1cccc(/C=N/Nc2nnc3c(n2)[nH]c2ccccc23)c1OC	none
CC(=O)Nc1ccc(S(=O)(=O)Nc2nc3ccccc3nc2N2CCCCCC2)cc1	none
O=C(/C=C/c1cccc([N+](=O)[O-])c1)c1cccs1	none
CN(C)c1ccc(/C=N/NC(=O)CCc2c[nH]c3ccccc23)cc1	GRIN3A LBD mod 16
COc1cc(/C=C2/CCc3ccccc3C2=O)cc(OC)c1OC	none
C=CCc1cccc(/C=N/NC(=O)c2ccc3nc[nH]c3c2)c1O	GRIN3A LBD mod 11 (no result: SUMO HTRF inh)
O=C(Nc1cccc(C(F)(F)F)c1)c1cccc(NS(=O)(=O)c2ccc(O)c(C(=O)O)c2)c1	GRIN3A LBD mod 32
CC(=O)c1ccc([C@H](O)[C@@H](C(=O)N(C)c2ccccc2)C2CC2)cc1	none (no result: GRIN3A LBD mod, UBC13 inh, SUMO HTRF inh)
